Screening results from PubChem.
PDI turbidity = blocks human protein disulfide isomerase activity; P07237; actives 0.052% (n = 350,000); AID 588391; inhibition, % at 10 µM; PDI insulin aggregation turbidity, A650, 90 min;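 active = mean inhibition across replicates of 30% or more, whatever share of single replicates reach that level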
NRP1-CendR mod = NRP-1/CendR interaction modulation; O14786; FAM-RPARPAR peptide binding to NRP-1, fluorescence polarization; inhibition, % at 25 µM; actives 0.85% (n = 360,000);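 active = inhibition or corrected inhibition above about 18%, plus a signal ratio from 0.5 to 1.5, limit read from the data, passing the limit was not always enough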
ALR H2O2 inh = inhibitors of human sulfhydryl oxidase ALR. P55789. purified ALR, DTT oxidation, H2O2 HRP-luminol luminescence. inhibition, % (no concentration beside the values). actives 3.8% (n = 290,000). AID 485317;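 active = mean replicate inhibition above about 79%, with every replicate also reaching it, limit read from the data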
Target sequence (P55789 whole entry, looked up): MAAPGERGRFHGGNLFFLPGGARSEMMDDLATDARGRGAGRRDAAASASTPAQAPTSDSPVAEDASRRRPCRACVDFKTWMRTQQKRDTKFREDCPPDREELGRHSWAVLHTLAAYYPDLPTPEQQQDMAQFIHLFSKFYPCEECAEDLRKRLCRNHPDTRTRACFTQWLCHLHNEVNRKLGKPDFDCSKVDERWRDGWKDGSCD
ARNT TACC3 PPI = disrupts binding between human ARNT and TACC3; AlphaScreen His-ARNT PAS-B/GST-TACC3 binding, luminescence; TACC3 fragment carries E629A point mutation; inhibition, % at 9.99 µM; actives 0.66% (n = 390,000); AID 623870;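 active = mean inhibition of replicates at least 50% and at least half of replicates each reaching 50%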
ERp5 inh = inhibitors of human ERp5 | ERp5 insulin aggregation, absorbance 650 nm, 90 min | inhibition, % at 9.99 µM | actives 0.05% (n = 350,000);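 active = mean replicate inhibition above about 25%, with every replicate also reaching it, limit read from the data, passing the limit was not always enough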
PglD DTNB = inhibitors of Campylobacter jejuni PglD acetyltransferase; purified PglD enzyme, DTNB colorimetric CoA detection; inhibition, % at 12.5 µM; actives 0.098% (n = 360,000); AID 602405; in the data active = inhibition above about 16%, passing the limit was not always enough
A number is an active result; – = inactive; · = not tested or not shown. Many of the other results were omitted from the sample, so hits are more common in it than they were.

SMILES | PDI turbidity | NRP1-CendR mod | ALR H2O2 inh | ARNT TACC3 PPI | ERp5 inh | PglD DTNB
COc1ccc(C(=O)CSC2=C(C#N)C3(CCCCC3)C(C#N)=C(N)N2)cc1 | – | – | 87.2 | – | · | –
C[C@H](CO)N1C[C@H](C)[C@@H](CN(C)C)Oc2ccc(NS(=O)(=O)c3cccs3)cc2CC1=O | · | · | · | – | – | –
CCn1nc([N+](=O)[O-])c(C(C#N)c2nc3cc(C(F)(F)F)ccc3s2)c(Cl)c1=O (stereo unspecified) | – | 26.1 | 98.1 | – | · | –
COc1ccccc1C#Cc1ccc2c(c1)O[C@H](CN(C)C(C)=O)[C@@H](C)CN([C@H](C)CO)S2(=O)=O | · | · | · | – | – | –
CNC(=O)C(=O)NCC1OCCCN1S(=O)(=O)c1ccc(F)cc1C (stereo unspecified) | – | 27 | – | – | – | –
Nc1ccc(Cl)cc1/C(=N/O)c1ccccc1 | – | – | 97 | – | · | –
Cc1cccn2c(=O)nc(SCC(=O)Nc3cccc4ccccc34)nc12 | – | – | 85.2 | – | – | ·
CC(C)C#Cc1cnc2c(c1)C(=O)N([C@H](C)CO)C[C@@H](C)[C@H](CN(C)C(=O)c1ccccn1)O2 | · | · | · | – | – | –
CCCNC(=O)N1CC(=O)N2[C@H](CO)[C@@H](c3ccc(C#CCC4CCCC4)cc3)[C@@H]2C1 | · | · | · | · | – | ·
O=C(NCC(F)(F)F)[C@@H]1[C@@H](CO)[C@@H]2Cn3c(cccc3=O)[C@H]1N2C(=O)C1CCC1 | · | · | · | – | – | –
Nc1ccc(OC(=O)Nc2ccc(O)cc2)cc1 | – | – | 99 | – | – | –
CO[C@H]1CN(C)C(=O)c2cc(C#N)ccc2OCC[C@@H]2CC[C@H](OC)[C@@H](CN(C)C(=O)[C@H]1C)O2 | · | · | · | – | – | –
COc1ccc(NC(=O)Nc2ccc3c(c2)C(=O)N([C@H](C)CO)C[C@H](C)[C@@H](CN(C)C(=O)CCC(F)(F)F)OCCCC[C@@H](C)O3)cc1 | · | · | · | – | · | –
C/C(=N\NC(=O)c1ccc(O)cc1)c1ccc(N2CCOCC2)cc1 | – | – | – | – | – | ·
O=C(CSc1nc(=O)n(CCCN2CCOCC2)c2c1CCC2)Nc1cccc(F)c1 | – | – | 97 | – | – | –
CCOC(=O)Cc1cc(=O)n(-c2nc3ccccc3s2)[nH]1 | – | – | 98 | – | · | –
CC(=O)C1=C(c2ccccc2)NC(=S)NC1c1ccc(O)c(O)c1 (stereo unspecified) | – | – | 99 | – | – | ·
N#Cc1ccc(C(=O)N(Cc2ccco2)c2c(N)n(Cc3ccccc3)c(=O)[nH]c2=O)cc1 | 33 | – | · | – | – | –
COc1ccc2nc(Nc3ccccc3OC)sc2c1 | – | – | 99 | – | – | ·
Brc1ccc(-c2ccc(CNCc3ccccn3)o2)cc1 | – | – | · | – | – | –
COc1ccc(-c2ncncc2-c2csc(C)n2)c(O)c1OC | – | – | – | – | · | ·
CCc1c(C)[nH]n(-c2ccc(Oc3ccccc3)c(S(=O)(=O)O)c2)c1=O | – | – | 99 | – | · | –
Cc1cccc(C(=O)NC(=S)NNC(=O)c2cccs2)c1 | – | – | 98.7 | – | – | ·
Cc1ccc(Sc2ncccc2C(=O)NCc2cc([N+](=O)[O-])ccc2O)cc1C | – | – | 89 | – | – | –
COc1cc(/C=N/NC(=O)CNC(=O)c2ccncc2)ccc1O | – | – | 99 | – | – | –
SMILES | PDI turbidity | NRP1-CendR mod | ALR H2O2 inh | ARNT TACC3 PPI | ERp5 inh | PglD DTNB
O=C(Cc1ccncc1)NCC[C@H]1CC[C@H](NC(=O)C2CCC2)[C@H](CO)O1 | · | · | · | – | – | –
O=C(CSc1nnc(-c2cccnc2)n1Cc1ccco1)c1ccc(Br)cc1 | – | – | 96 | – | · | –
Cc1nnc(NC(=O)c2ccc(S(=O)(=O)N3CC(C)OC(C)C3)cc2)o1 (stereo unspecified) | – | – | – | 64 | – | –
COc1cc(C(=O)OCC(=O)Nc2c(F)c(F)c(F)c(F)c2F)cc(OC)c1OC | – | 21 | – | – | · | ·
COc1ccc(-c2nc(CS(=O)CC(=O)NCCCN3CCCC3)c(C)o2)cc1OC (stereo unspecified) | – | – | 99 | – | · | ·
CN(C)CCCNC(=O)C[C@@H]1CC[C@H](NC(=O)Cc2cccnc2)[C@H](CO)O1 | · | · | · | – | – | –
